Results reported in PubChem BioAssay AID493036 (Sanford-Burnham Center for Chemical Genomics, 2011).
The whole screen tested about 330,000 compounds, of which about 560 (0.17%) were called active.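 Rule for the calls: active = activation at or above 40% of the spot to cytoplasm intensity ratio, with at least 20 cells analyzed; inconclusive = wells under 20 cells, flagged as cytotoxic or low count; inactive = the rest.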 Shown is part of a subset that was picked to be rich in actives.

Columns and labels:
[1] = agonists of human NTR1, primary screen, imaging, U2OS cells, beta-arrestin-GFP, high content (AID 493036); conditions: NTR1-U2OS beta-arrestin-GFP spot imaging, agonist mode; measured here: cell count, cytotoxicity flag; at 20 µM;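 for activation: 0% = DMSO without peptide and 100% = 100 nM NTR1 peptide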
[2] = target: Neurotensin receptor type 1 (Homo sapiens) (UniProt P30989); experiment: as above; conditions: NTR1-U2OS beta-arrestin-GFP spot imaging, agonist mode; at 20 µM; stronger effect = higher value
Neurotensin receptor type 1 (Homo sapiens), sequence (P30989 whole entry, looked up): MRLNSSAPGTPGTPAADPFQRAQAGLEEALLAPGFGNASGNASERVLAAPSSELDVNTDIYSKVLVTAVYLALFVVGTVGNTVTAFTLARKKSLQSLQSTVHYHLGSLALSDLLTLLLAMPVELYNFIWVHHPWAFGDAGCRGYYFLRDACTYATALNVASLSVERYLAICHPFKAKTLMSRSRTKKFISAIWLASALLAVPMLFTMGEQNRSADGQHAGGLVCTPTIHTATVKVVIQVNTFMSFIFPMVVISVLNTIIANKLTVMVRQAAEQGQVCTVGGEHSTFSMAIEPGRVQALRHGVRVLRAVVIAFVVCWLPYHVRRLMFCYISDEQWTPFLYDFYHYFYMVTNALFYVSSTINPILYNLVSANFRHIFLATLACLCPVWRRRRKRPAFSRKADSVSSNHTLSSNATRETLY

Row | Compound | cell count [1] | activation [2]
1 | Cc1cc(/C=C2/SC(=O)N(CC(=O)OC(C)C)C2=O)c(C)n1C | 60 cells | 0.9% (inactive)
2 | Oc1ccccc1C1=NN(c2ccccc2)C(c2ccccc2)C1 (configuration not stated) | 102 cells | 48.9% (active)
3 | CCOc1ccc2sc(NS(=O)(=O)c3ccc(N)cc3)nc2c1 | 62 cells | 2.8% (inactive)
4 | O=C(CN1CCCSc2ccccc21)N1CCN(S(=O)(=O)c2ccccc2)CC1 | 62 cells | 0% (inactive)
5 | O=C(/C=C/c1ccc(Cl)cc1Cl)c1cccnc1 | 71 cells | 29.2% (inactive)
6 | CCN(CC)S(=O)(=O)c1ccc(Cl)c(C(=O)NC(C)C(c2cccs2)N2CCCC2)c1 (configuration not stated) | 57 cells | 0.4% (inactive)
7 | CCOCCCNC(=S)Nc1ccc2nc(N3CCN(CC)CC3)cc(C)c2c1 | 73 cells | -2% (inactive)
8 | COc1ccc([C@H]2CC(=O)C=C(c3ccc(C)cc3)C2)cc1 | 62 cells | 3.1% (inactive)
9 | CC(C)(CNC(=O)Cc1ccc(Cl)cc1Cl)N1CCOCC1 | 59 cells | -2.3% (inactive)
10 | CC(C)CC1(C(=O)NCc2ccccn2)C=CCN1C(=O)c1ccccc1 (configuration not stated) | 56 cells | -0.1% (inactive)
11 | Cc1ccc(N(C(=O)c2sc(C)nc2C)C(C(=O)NC(C)(C)C)c2ccncc2)cc1 (configuration not stated) | 32 cells | -0.4% (inactive)
12 | CC(C)c1ccccc1OCC(O)CN(CC(O)COc1cccc2ccccc12)C(C)C (configuration not stated) | 48 cells | 46.1% (active)
13 | CCCC(C(=O)NC1CCCC1)N(C(=O)Cn1nnc(-c2ccc(C)o2)n1)c1cccc(O)c1 (configuration not stated) | 48 cells | 0.6% (inactive)
14 | COc1ccc(N2CCN(S(=O)(=O)c3ccc4c(c3)N(C(C)=O)CCO4)CC2)cc1 | 59 cells | 1.4% (inactive)
15 | Fc1ccccc1CNC(=S)Nc1ccc(Cl)cc1 | 48 cells | 2.3% (inactive)
16 | O=C(OCC(O)C(O)COC(=O)c1ccccc1)c1ccccc1 (configuration not stated) | 68 cells | 0% (inactive)
17 | Cc1nn(CC(=O)Nc2ccc(C#N)cc2)c(C)c1[N+](=O)[O-] | 65 cells | 0.3% (inactive)
18 | O=C(Oc1ccccc1C(=S)N1CCCCC1)c1cc([N+](=O)[O-])cc([N+](=O)[O-])c1 | 41 cells | 0.8% (inactive)
19 | Cc1ccc2nc3c(cc(C(=O)NCCc4ccccc4)c(=N)n3CC3CCCO3)c(=O)n2c1 (configuration not stated) | 47 cells | 0.1% (inactive)
20 | CCOc1ccc(C(C)C)cc1S(=O)(=O)n1nc(C)cc1C | 43 cells | 0.1% (inactive)
21 | COc1ccc(C2CC(=O)C=C(NCC3CCCO3)C2)cc1 (configuration not stated) | 92 cells | -3.9% (inactive)

Row | Compound | cell count [1] | activation [2]
22 | CCOC(=O)c1cnc2c(c(C)nn2CC)c1Cl | 47 cells | 2.2% (inactive)
23 | CCC(C)Sc1nc2c(c(=O)[nH]c(=O)n2C)n1CC(O)COc1cccc2ccccc12 (configuration not stated) | 51 cells | 4.1% (inactive)
24 | CCOc1ccc(N(CC(=O)Nc2ccccc2F)S(=O)(=O)c2c(C)[nH]c(=O)[nH]c2=O)cc1 | 61 cells | -0.8% (inactive)
25 | O=C1N(Cc2ccc3c(c2)OCO3)c2ccccc2C1(O)c1c[nH]c2ccccc12 (configuration not stated) | 56 cells | 5.6% (inactive)
26 | O=C(Nc1cc(Cl)ccc1N1CCOCC1)c1ccc(N2CCCC2=O)cc1 | 53 cells | -1.6% (inactive)
27 | COc1ccc(OC)c(NC(=O)c2cnn(-c3ccccc3Cl)c2NC(=O)c2ccco2)c1 | 62 cells | 4.9% (inactive)
28 | O=C1CN(C(=O)c2ccccc2F)C(c2ccc(F)cc2)c2cc(F)ccc2N1 (configuration not stated) | 89 cells | 0% (inactive)
29 | CCC/C(C)=N\Nc1nc2c(c(=O)n(C)c(=O)n2C)n1C | 58 cells | 0.3% (inactive)
30 | COc1ccc(C2=NN(c3ccccc3)C(c3cccs3)C2)cc1 (configuration not stated) | 44 cells | 1.2% (inactive)
31 | CC1=C(C(=O)Nc2ccccc2)C(c2cccs2)C(C#N)=C(SCC#N)N1 (configuration not stated) | 63 cells | 0.8% (inactive)
32 | COc1ccccc1NC(=O)C1CCN(C(=O)c2ccc(C(C)(C)C)cc2)CC1 | 46 cells | -0.5% (inactive)
33 | CCOC(=O)CSC1=C(C#N)C(c2ccco2)C(C(=O)OCc2ccccc2)=C(C)N1 (configuration not stated) | 51 cells | 41.1% (active)
34 | Cc1ccc(S(=O)(=O)NNC(=O)/C=C/c2cccc(F)c2)cc1 | 75 cells | 0% (inactive)
35 | COc1ccc(C(C[N+](=O)[O-])n2nc(C)cc2C)cc1 (configuration not stated) | 64 cells | 47.9% (active)
36 | CCCC(=O)Nc1ncnc2c1ncn2[C@@H]1O[C@@H]2OP(=O)(O)OC[C@H]2[C@H]1OC(=O)CCC | 60 cells | 1.1% (inactive)
37 | COc1ccc(C)cc1-n1nnnc1SCC(=O)c1cc(C)n(Cc2ccco2)c1C | 88 cells | 2.5% (inactive)
38 | O=C(CS(=O)(=O)c1ccc(C(F)(F)F)cn1)NNC(=O)c1ccccc1 | 55 cells | -1% (inactive)
39 | CCOc1ccc(NC(=O)N2CC=C(n3c(=O)[nH]c4ccccc43)CC2)cc1 | 42 cells | 0.4% (inactive)
40 | CCCCCCCC(=O)NC(Nc1ccccc1OC)C(Cl)(Cl)Cl (configuration not stated) | 50 cells | 2.7% (inactive)
41 | O=S(=O)(c1ccccc1)N1CN(Cc2ccc(F)cc2)c2nc3ccccc3nc21 | 40 cells | 0.8% (inactive)
42 | Cc1cc(S(=O)(=O)NCc2ccccn2)c(Cl)cc1Cl | 75 cells | 0.3% (inactive)

Row | Compound | cell count [1] | activation [2]
43 | O=C(Cn1ncc(N2CCCC2)c(Br)c1=O)c1ccc(Cl)cc1 | 53 cells | 2.8% (inactive)
44 | CCn1c(Cc2cccs2)nnc1SCC(=O)c1ccc(C)cc1 | 56 cells | 0.5% (inactive)
45 | COC(c1ccccc1)c1nnc(CCC(=O)N2CCN(CCOc3ccccc3)CC2)o1 (configuration not stated) | 37 cells | 0.7% (inactive)
46 | O=C(CCc1ccccc1Cl)Nc1ccc(S(=O)(=O)Nc2nccs2)cc1 | 42 cells | 1.9% (inactive)
47 | COc1ccccc1C(=O)Nn1cnnc1 | 66 cells | -0.3% (inactive)
48 | COc1ccc(OC)c(S(=O)(=O)n2c([N+](=O)[O-])cnc2C)c1 | 68 cells | 0.5% (inactive)
49 | CCN(C(=O)CSc1ncnc2c1cnn2-c1ccccc1)C1CCS(=O)(=O)C1 (configuration not stated) | 39 cells | -0.3% (inactive)
50 | O=C(CCNS(=O)(=O)c1cccs1)N1CCN(c2ccc(F)cc2)CC1 | 42 cells | -0.5% (inactive)
51 | Cc1cc(C)c(NC(=O)C[N+](C)(C)CC(O)COc2cccc3ccccc23)c(C)c1 (configuration not stated) | 43 cells | -1.1% (inactive)
52 | CC(C)Cn1c(CCC(=O)O)ccc1-c1cccs1 | 50 cells | -0.5% (inactive)
53 | O=C1C2N=NN(CC(=O)N3N=C(c4cccc5ccccc45)CC3c3ccccc3)C2C(=O)N1c1ccccc1 (configuration not stated) | 87 cells | 2.9% (inactive)
54 | O=C(Nc1ccc(F)c([N+](=O)[O-])c1)C1CCCO1 (configuration not stated) | 58 cells | -0.8% (inactive)
55 | CCN(CCNC(=O)C1=C(C)C(=O)OC12CCC(C)CC2)c1ccccc1 (configuration not stated) | 64 cells | 3.9% (inactive)
56 | COCc1cc(=O)[nH]c(-c2ccc(C(F)(F)F)cc2)n1 | 62 cells | -0.3% (inactive)
57 | CCCCCCCCCCOC(=O)Cn1c(COc2ccc(C)cc2)[n+](C)c2ccccc21 | 48 cells | 28.5% (inactive)
58 | CCOc1ccc(CN2CCN(Cc3c[nH]c4ccccc34)CC2)cc1 | 62 cells | 0.2% (inactive)
59 | CN(C)S(=O)(=O)N1CCN(c2ccc([N+](=O)[O-])cc2)CC1 | 47 cells | 0% (inactive)
60 | CCCCCCCCCCCCN1C(=O)CSC1c1cccnc1 (configuration not stated) | 45 cells | 11.6% (inactive)
61 | Nc1c(C(=O)Nc2ccc3c(c2)OCCO3)nnn1Cc1ccccc1 | 53 cells | 0.3% (inactive)
62 | CC1=C(C(=O)OCc2ccccc2)C(c2ccco2)n2ncnc2N1 (configuration not stated) | 52 cells | -3.8% (inactive)
63 | Cc1ccc(C(C)NC(=O)Cn2nc(C)c([N+](=O)[O-])c2C)cc1 (configuration not stated) | 54 cells | 3.1% (inactive)

Row | Compound | cell count [1] | activation [2]
64 | C#CCCOC(=O)N1C2=NC(C(=O)OC)=C(C(=O)OC)[C@@H]3N(C)c4ccc(OC)cc4[C@]23C[C@H]1C(=O)OC | 67 cells | 1.9% (inactive)
65 | O=C(COC(=O)C1CC2C=CC1C2)Nc1ccccc1 (configuration not stated) | 55 cells | -0.8% (inactive)
66 | CC(Sc1nn(-c2ccc(Cl)cc2)c(=S)s1)C(=O)NCC1CCCO1 (configuration not stated) | 67 cells | -1% (inactive)
67 | Cc1ccc(NC(=O)[C@H](Cc2ccccc2)NC(=O)C2CCNCC2)cc1 | 66 cells | -0.1% (inactive)
68 | COc1ccc(C(C(=O)NC2CCCCC2)N(C(=O)CCl)c2ccccc2Cl)cc1 (configuration not stated) | 35 cells | 7.8% (inactive)
69 | O=C(/C=C/c1ccc(Cl)c([N+](=O)[O-])c1)c1cccnc1 | 51 cells | 50% (active)
70 | CCOC(=O)CN1CC23C=CC(O2)C(C(=O)Nc2ccc(F)cc2)C3C1=O (configuration not stated) | 46 cells | -1.6% (inactive)
71 | COc1cccc(OCc2nnc3n2N=C(c2ccccc2)C(CC(=O)O)S3)c1 (configuration not stated) | 51 cells | 0.6% (inactive)
72 | O=C(Nc1ccncc1)c1ccc(Cl)c([N+](=O)[O-])c1 | 85 cells | -0.2% (inactive)
73 | O=C(OCC(=O)N1CCCC1=O)c1cc(S(=O)(=O)N2CCOCC2)ccc1Cl | 45 cells | -0.7% (inactive)
74 | O=[N+]([O-])/C=C/c1ccc2c(ccn2Cc2ccccc2)c1 | 87 cells | 87.3% (active)
75 | CC1CCN(S(=O)(=O)c2ccc3c(ccn3CC(=O)O)c2)CC1 | 71 cells | 0.7% (inactive)
76 | Cc1ccc2c(c1)C(O)(CC(=O)c1cccc(-n3cccc3)c1)C(=O)N2 (configuration not stated) | 57 cells | 1.6% (inactive)
77 | CCCCC[C@@H]1C=C(C(=O)O)[C@H](c2ccc(C#N)cc2)N1S(=O)(=O)c1ccc(C)cc1 | 52 cells | 7.1% (inactive)
78 | CCCCCCCCCCOC(=O)Cn1c(COc2cccc(OC)c2)[n+](C)c2ccccc21 | 71 cells | 69.3% (active)
79 | CC(OC(=O)CN1C(=O)COc2ccccc21)C(=O)NCc1ccc(F)cc1 (configuration not stated) | 51 cells | 0.8% (inactive)
80 | Cc1ccccc1C(=O)Nc1cccc(-c2nnc(SCC(=O)O)n2C)c1 | 57 cells | 1.7% (inactive)
81 | CC(C)(C)c1nnc(N/N=C/c2ccc(O)cc2)n(N)c1=O | 60 cells | 1.1% (inactive)
